PubChem BioAssay (NCI)
Compounds without any hit were thinned out: in the full panel of roughly 79,000, 15% have a hit. Unmarked numbers belong to inactive results. Active and inactive are the calls of the source. Rule as the data show it: active = growth inhibition above about 70%; inactive = the rest.

How the values were obtained:
[1] = NCI Yeast Anticancer Drug Screen. Data for the rad50 strain (AID 155);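 also: 0% = growth of vehicle-only cultures of the same strain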; conditions: S. cerevisiae rad50 strain growth inhibition; at 50.0 µM; hits give high values
Summary of the method: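 Relative growth inhibition (compound vs vehicle) was measured in yeast with a defined repair-gene alteration.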

[2] = NCI Yeast Anticancer Drug Screen. Data for the mec2-1 strain (AID 157); conditions: S. cerevisiae mec2-1 strain, at 50.0 µM, hits give high values
Summary of the method: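 Compounds were applied to mec2-1 yeast cells. Their growth was then compared with that of vehicle-treated cultures to give growth inhibition.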

[3] = NCI Yeast Anticancer Drug Screen. Data for the sgs1 mgt1 strain (AID 161);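 also: 0% = growth of cultures given vehicle only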; conditions: S. cerevisiae sgs1 mgt1 strain, at 50.0 µM, hits give high values
Summary of the method: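 Percent growth inhibition was derived by comparing compound-exposed mutant yeast with vehicle-exposed cultures. The strain carries alterations in DNA damage repair.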

[4] = NCI Yeast Anticancer Drug Screen. Data for the cln2 rad14 strain (AID 165);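 also: 0% = growth equal to vehicle treated cultures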; conditions: S. cerevisiae cln2 rad14 strain, at 50.0 µM, hits give high values
Summary of the method: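 Strain: cln2 rad14 yeast, altered in cell cycle control and DNA damage repair. Read-out: growth inhibition vs vehicle.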

[5] = NCI Yeast Anticancer Drug Screen. Data for the bub3 strain (AID 167); conditions: S. cerevisiae bub3 mutant strain, at 50.0 µM, hits give high values
Summary of the method: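 Screening used yeast with an engineered genetic alteration affecting cell cycle control. Compound-exposed cultures were compared with vehicle cultures, and reduced growth was taken as inhibition.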

[6] = NCI Yeast Anticancer Drug Screen. Data for the mlh1 rad18 strain (AID 175); conditions: S. cerevisiae mlh1 rad18 strain growth inhibition; at 50.0 µM; hits give high values
Summary of the method: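 A repair-deficient yeast strain is exposed to test compound, and growth is scored relative to vehicle-treated controls.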

Structure (SMILES) | growth inhibition [1] | growth inhibition [2] | growth inhibition [3] | growth inhibition [4] [%] | growth inhibition [5] | growth inhibition [6]
CCOC(=O)c1ccc(NC(=O)Nc2cccc(Cl)c2)cc1 | -4.2% | 34.5% | 50% | -17.9 | 25.4% | 23.9%
Cc1cc2nc(/C(C#N)=C/c3cc(Cl)cc(Cl)c3O)[nH]c2cc1C | 16.2% | 22.4% | 33% | 28.1 | 19.4% | -3.35%
c1cncc(C2c3[nH]c4ccccc4c3CCN2CCN2CCCCC2)c1 (stereo not drawn) | -32.8% | -46.5% | -9.4% | -4.35 | -37.5% | -34.4%
Nc1ccn(CCO)c(=O)n1 | -3.95% | 2.05% | -23.2% | -0.8 | -5.3% | -7.95%
Cc1ccc(S/C=C/Sc2ccc(C)cc2)cc1 | 15.1% | 8.15% | 3.55% | -14.6 | 22.9% | 36%
O=C(O)c1cccc(-n2cnc3c(=O)[nH]cnc32)c1 | -0.25% | -3.85% | -5.85% | -9.15 | 8.6% | -14.2%
C=C[C@@]1(C)CCC2(O)C(CCC3C2(C)CCC[C@@]3(C)COC(=O)CC(=O)OC)C1 (stereo partly drawn) | 82.8% (active) | 72.1% (active) | 78% (active) | 60.5 | 76.3% (active) | 79.2% (active)
CCOC(=O)CCCCCCCCCCCCCCCCC(=O)OCC | 30.9% | -31.9% | -14.2% | 19.5 | 7.75% | 8.9%
Cc1onc(-c2ccccc2)c1C(=O)N1CCCN2C(=O)c3ccccc3C21 (stereo not drawn) | -0.3% | -11.1% | 15.8% | 2 | 22.3% | 15.8%
CCOC(=O)c1cc(C=O)oc1C | 6.8% | -4.2% | -8.1% | -42.6 | 2% | -0.75%
c1ccc(C(c2ccccc2)c2cc(-c3cc(C(c4ccccc4)c4ccccc4)[nH]n3)n[nH]2)cc1 | -9.25% | 21.4% | -7.55% | -28.6 | -11.6% | 6.25%
C/C(=C\c1ccccc1)C(O)S(=O)(=O)O (stereo not drawn) | 4.5% | -0.35% | -2.9% | 11.9 | -12.1% | -4.55%
O=Cc1ccc(N2CCCCC2)cc1 | 4.05% | 7.95% | -13.2% | -24.2 | -8.25% | -4.45%
Clc1ccc2c(c1)C1Oc3ccc(Cl)cc3C(O2)O1 | -5.5% | -24.5% | 1% | -14.3 | -6.4% | -2.3%
CCOP(=O)(OCC)/C(=C\n1ccc(=O)[nH]c1=S)C(=O)OC | -54.8% | -54% | -27.4% | -8.6 | -28% | -53.5%
CCOC(=O)c1n[nH]c(C)c1C/C(=N/O)c1ccccc1 | -14.3% | -24.4% | -8.25% | -14.9 | -14.9% | -35.9%
CC(=O)Nn1cnc(C(=N)C#N)c1N | -27.1% | -6.15% | -6.15% | 11.8 | -0.75% | -2.95%
CC12CCc3ccccc3C1=NNC(=O)C2 (stereo not drawn) | -3.2% | -7.55% | 19.6% | -6.45 | -5.85% | -6.15%
Cn1c(=O)c2c(nc(CCNC(=O)c3ccccc3)n2C)n(C)c1=O | -1.15% | -7.75% | 11.1% | -27.4 | 5.6% | -17.1%

Structure (SMILES) | growth inhibition [1] | growth inhibition [2] | growth inhibition [3] | growth inhibition [4] [%] | growth inhibition [5] | growth inhibition [6]
O=c1[nH]c(=O)n(C2CC(O)C(CO)O2)cc1C#Cc1ccc(C(F)(F)F)cc1 (stereo not drawn) | 13.1% | -3.4% | 5% | -2.45 | 19.2% | -13.7%
C1=Nc2ccccc2Cn2nncc21 | 19.7% | 21% | 43.1% | 18.4 | 17.1% | 41.5%
C#CCNC(=O)NCCCl | 18.9% | -3.45% | -0.3% | -34.1 | 27.9% | 2.65%
CCC(CC(N)=O)C(C#N)(C#N)C(N)=O (stereo not drawn) | 12.9% | 5.05% | -4.05% | -2.85 | 7.1% | 3.95%
CCC1OC(=O)C(CC)OC1=O (stereo not drawn) | -5.75% | -20.2% | -25.6% | -2.05 | -28.9% | -24.4%
O=C1CCCCC1C(Nc1ccccc1)c1ccccc1 (stereo not drawn) | 2.95% | -6% | -10.7% | 15.8 | -2.6% | 17.1%
CN(C)CCCNc1ccc2ncn3c4ccc(O)cc4c(=O)c1c23 | -4.45% | -3.9% | -14.3% | -15.3 | 0.5% | 7.9%
Cc1nc2ccccc2c(=O)n1NC(=O)c1ccccc1O | -7.45% | -53.6% | -7.6% | 11.5 | -4.1% | 17.1%
CC(=O)Nc1cc2c(cc1Cl)-c1cc(Cl)c(Cl)cc1C2=O | -18.1% | -2.55% | -9.85% | -25.1 | -20.7% | -17.5%
CCO/C(C)=N/n1c(C)nc2[nH]ncc2c1=O | 1.55% | -10.8% | 5.55% | -6.45 | 11.7% | 17.9%
O=C1N(O)C2(C=CCCC2)/C(=N/O)C12CCCCC2 (stereo not drawn) | -8.5% | -2.3% | -0.9% | 11.4 | 11.4% | 12.1%
O=C(O)C1C2C=CC(O2)C1C(=O)Nc1ncccn1 (stereo not drawn) | -0.65% | -33.9% | -14.4% | -23.3 | -35.4% | -3.6%
C/C(=N/NC(N)=S)c1c[nH]c(=O)[nH]c1=O | -3% | -16.6% | -4.45% | -9.6 | -5.95% | -7.35%
C#C/C=C/CC1OC(C(Br)CC)CC(Br)C2CC1O2 (stereo not drawn) | 20.6% | 16.8% | 36.4% | 24.4 | 32% | -18.2%
CN(C)Cc1cccc(C(F)(F)F)c1C(O)c1ccccc1 (stereo not drawn) | 7.75% | -10.2% | -5.3% | 3.9 | 7.7% | -14.7%
Cc1ccc(NC(=O)Oc2ccccn2)cc1 | -9.7% | -30.5% | -8.05% | -4.4 | -0.35% | -6.25%
CSc1ccc(C2OC(=O)c3ccccc32)c2ccccc12 (stereo not drawn) | 20.4% | -11.6% | 21.2% | 8.25 | -14.8% | 5.1%
CC12CCCCC1CC(=O)/C(=C\O)C2 (stereo not drawn) | 12.7% | 15.1% | 17.9% | -29.1 | -11.3% | 14%
NC(=S)NNC(=O)C(Cc1ccccc1)NC(=O)OCc1ccccc1 (stereo not drawn) | 1.75% | 17.7% | 22.9% | -7.6 | 15.7% | 11.4%
